Assay outcomes: PubChem, National Center for Advancing Translational Sciences (NCATS)
p53 reactivation = re-activators of mutant p53. H1299 p53-A138V BP100-luciferase reporter, luminescence, 24 h. Potency, µM (doses to about 92.2 µM), for inactives: at the highest dose activity change, positive = activation, hits mostly activators. 0.063% of 320,000 active. AID 504706; active means well fitted activation curve with a large enough effect; inconclusive means small, poorly fitted or top-dose-only effect; inactive means no such curve, though single readings can be large or run the other way; further: potency means the concentration at half of the fitted maximal effect; % of control where 0% means no effect; nearly all actives have a fitted effect of over 45% in size
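H1299 (p53-null), stable ts p53-A138V + BP100-Luc; 1000 cells/well, Opti-MEM/10% FBS; cpd 4 pt, 1:5; 24 h, 37 deg C, 5% CO2; detection reagent 10 min RT; luminescence.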
KCNH2 3.1 block = inhibitors of human KCNH2 3.1 potassium channel isoform. U2OS KCNH2 3.1, thallium flux FluxOr; hits give low values. activity change, % (tested at about 1.8 µM). 0.95% of 340,000 active. AID 720553;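 active means maximum activity change below -70%; inconclusive means maximum activity change from -70% to -50%; inactive means maximum activity change above -50%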;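 further: thallium influx rate constant from kinetic fluorescence after stimulation buffer; on the % scale 0 is the no-effect control and ±100 the full control effect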
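Kinetic fluorescence (2 min after stimulation buffer) measures Tl+ influx through KCNH2 3.1 expressed by viral transduction in U2OS cells; the rate constant is normalized against DMSO controls serving as positive and negative references.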
KCNH2 WT inh = blocks the wildtype human KCNH2 potassium channel; Q12809; U2OS, BacMam KCNH2, thallium flux FluxOr; hits give low values; activity change, % at 1.84 µM; 0.37% of 340,000 active; AID 720551;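 active means maximum activity change below -70%; inconclusive means maximum activity change between -70% and -50%; inactive means maximum activity change above -50%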; further: on the % scale 0 is the no-effect control and ±100 the full control effect
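U2OS cells were transduced with wild-type KCNH2 virus (2.03 x 10^8 / mL) for 4 h at room temperature, then cultured overnight at 37 C. Thallium flux was read with FluxOr dye. Rate constants were normalized to DMSO controls.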
TRPV1 agonist = activates the human vanilloid receptor TRPV1. activation, % at 8.33 µM. TRPV1-expressing cells, Fluo-8 calcium influx, agonist mode. AID 540275. 0.19% of 320,000 active. Q8NER1; in the data active means activation above about 80%; inconclusive means between about 30% and that limit; further: 0% is about no effect
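TRPV1-expressing cells were cultured overnight at 35.5C and loaded with Fluo-8 calcium dye for 40 to 90 min at room temperature. After a 10 s baseline, compound was added and calcium influx was read kinetically for 3 min (ex 480/em 520 nm).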
ClpP mod = qHTS Assay for Activators of ClpP; ATP-dependent Clp protease proteolytic subunit (Bacillus subtilis (strain 168)), P80244; purified B. subtilis ClpP, FRET peptide cleavage, 20 min; Potency, µM (doses to about 57.5 µM), inactives show at the highest dose activity change, negative = active; 1.9% of 340,000 active; AID 651965, 2013; active means well fitted falling curve with a large enough effect; inconclusive means small, poorly fitted or top-dose-only effect; inactive means no such curve, though single readings can be large or run the other way; further: potency means the concentration at half of the fitted maximal effect; the source files actives as falling curves though it sought activators and does not explain the sign; nearly all actives have a fitted effect of over 65% in size
Target sequence (P80244 whole entry, looked up): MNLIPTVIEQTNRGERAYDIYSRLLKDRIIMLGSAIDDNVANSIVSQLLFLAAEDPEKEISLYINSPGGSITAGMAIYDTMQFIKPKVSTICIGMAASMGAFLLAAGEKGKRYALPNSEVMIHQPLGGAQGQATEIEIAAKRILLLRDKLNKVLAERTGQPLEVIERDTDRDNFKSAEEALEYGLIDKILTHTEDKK
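FRET quenching reversal measured ClpP activation: 10 microg/mL B. subtilis ClpP at pH 8 with the FRET-FV decapeptide, read at 430 nm after 320 nm excitation. The 20-min minus 0-min signal was scaled between DMSO/no-enzyme wells and ADEP (5.8 microM final).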
TRPV1 potentiator = enhances activation of the human vanilloid receptor TRPV1 | AID 540277 | potentiation, % at 8.33 µM | Q8NER1 | TRPV1-expressing cells, Fluo-8 calcium influx, capsaicin EC20 potentiation | 0.02% of 320,000 active; in the data active means potentiation above about 80%; inconclusive means between about 30% and that limit; further: 0% is about no effect
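Fluo-8 calcium influx in TRPV1-expressing cells, kinetic read (ex 480/em 520 nm). Compound added and read 3 min for agonist activity, followed by capsaicin at EC20 final and 2 min further read for enhancement.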
Active calls of the source: *; i = inactive; ? = inconclusive; . = no result shown. Most compounds without a hit are left out; they make up all but 2.6% or so of the library.

SMILES	p53 reactivation	KCNH2 3.1 block	KCNH2 WT inh	TRPV1 agonist	ClpP mod	TRPV1 potentiator
Cc1nc(C)c(C(=O)Nc2ccc(Oc3ccccc3)cc2)o1	13%	1	-12	?	-2%	-16
COc1ccc(C[C@H]2CN3C(=NC[C@@H]3C(C)C)N2C[C@H](C)NC(=O)c2ccc(C)c(Br)c2)cc1	2%	-41	-18	2	1%	3
CCOC(=O)c1c(C)[nH]c(C)c1S(=O)(=O)N1CCC(C(=O)NCc2ccc(OC)cc2)CC1	.	.	.	.	0%	.
O=C(CSc1ccc(-c2nc3ccccc3[nH]2)cn1)N1CCN(C(=O)c2ccco2)CC1	?	-2	-11	11	32µM*	1
Cc1c(C(=O)Nc2cccc(Cl)c2)sc2nc3n(c(=O)c12)N=C(c1cccc(Br)c1)CS3	.	.	.	.	-2%	.
Cc1cc(NC(=O)COC(=O)c2n[nH]c3ccccc23)no1	-2%	6	-2	-2	11µM*	-2
CCCC(c1nnnn1CCc1ccccc1)N1CCN(C2CCCC2)CC1 (stereo not drawn)	8%	0	-18	6	0.79µM*	1
CCOC(=O)CSc1nc2ccccc2c(=O)n1-c1cccc(C)c1	.	.	.	.	-4%	.
O=C(NCc1ccccc1)C12CC3CC(CC(Cl)(C3)C1)C2	3%	3	1	4	32µM*	-7
Cc1noc(C)c1CSc1nc2sc3c(c2c(=O)n1C)CCCC3	-6%	-102*	8	11	1%	-6
COc1ccc2oc(C(=O)OC(C)C(=O)NC3(C#N)CCCCC3)c(C)c2c1 (stereo not drawn)	-3%	13	3	?	25µM*	-21
CCOC(=O)C1CCN(C(=O)CC(NS(=O)(=O)c2ccc(OC)cc2)C(C)C)CC1 (stereo not drawn)	6%	4	4	-1	32µM*	2
COc1ccc(Cn2c(SCc3ccc(C(=O)NCCc4ccccc4)cc3)nc3cccnc32)cc1	.	.	.	.	63%	.
O=C(OCc1cn([C@@H]2C[C@H](c3ccc(Cl)cc3)N(C(=O)C3CCCCC3)C[C@H]2O)nn1)c1ccccc1	.	-21	13	.	0%	.
CCC(=O)N1CCN(c2ccc(NC(=S)NC(=O)c3ccc(OC)c([N+](=O)[O-])c3)cc2)CC1	5%	-91*	-4	7	.	0
Cc1ccc(C2CC(=O)n3nc(-c4ccc(Cl)cc4)nc3S2)cc1 (stereo not drawn)	.	.	.	.	-3%	.
CCN(CC)S(=O)(=O)c1ccc(/C=C/C(=O)Nc2cccc(F)c2)cc1	10%	.	-7	97*	8%	-11
O=C(Nc1cc(S(=O)(=O)N2CCOCC2)ccc1N1CCCC1)c1ccccc1C(F)(F)F	.	-7	-9	.	0%	.
CC1CCc2c(sc(NC(=O)COC(=O)c3ccccc3NCc3ccco3)c2C#N)C1 (stereo not drawn)	8%	3	-5	1	13µM*	-9
CC(C)=CCN1CCN(Cc2cccn2-c2ccccn2)CC1CCO (stereo not drawn)	-3%	2	45	-4	28µM*	4
COCCn1c(=O)[nH]c2cc(C(=O)NCC3CCCO3)ccc2c1=O (stereo not drawn)	1%	8	0	1	28µM*	-4
COc1ccc(CC(=O)Nc2ccc(-c3cn4ccccc4n3)cc2)cc1OC	-2%	-14	-11	3	?	-4
FC(F)(F)c1ccc(-c2cccc3c2C2CC3CCN2C(=S)NCCc2ccccc2)cc1 (stereo not drawn)	.	.	.	.	-2%	.
OCc1cn(-c2ccccc2)nc1-c1ccco1	6%	12	-12	2	?	-5
CNC(=O)c1cc2cc(OC)ccc2n1CCN(C)C	6%	1	2	1	?	-8
CSc1sc(C(=O)N2CCc3ccccc32)cc1S(=O)(=O)C(C)C	5%	3	5	9	32µM*	3
